This excerpt belongs to a sample that is enriched for hits.
KDM5B inh = inhibitors of human KDM5B histone demethylase; KDM5B demethylase, FDH-coupled NADH fluorescence (FDH is formaldehyde dehydrogenase); hit rate 2.6% among 220,000; Q9UGL1; AID 1347165; Potency, µM (top dose mostly 57.7 µM), usual class: inhibitors; active means well fitted inhibition curve with a large enough effect; further: nearly all actives have a fitted effect of over 70% in size
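qHTS format, multiple compound concentrations. Buffer 50 mM HEPES pH 7.5/0.01% Tween-20; 200 nM KDM5BΔAP final; 10 min compound preincubation; substrate-mix levels 12.5 µM peptide, 25 µM α-KG, 0.25 mM NAD⁺; 30 min RT; ΔRFU.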
Large screens that a line does not name were inactive.

CC1(CCCCc2ccccc2)COc2ccc(C(=O)NCCN3CCOCC3)cc2N1 (stereo not given)	KDM5B inh 35µM
Cc1ccc(C(=O)NC(O)C(=O)c2ccc(C)cc2)cc1 (stereo not given)	none
CCn1c(C(=O)NC2CCN(CC(=O)NC(C)C)CC2)cc2ccccc21	none
O=C(NCc1cccs1)c1noc(-c2ccc(F)cc2)n1	none
CC1=C[C@@H](CNC(=O)C2CCCCC2)[C@H](C(C)C)C[C@H]1CC(=O)N1CCN(c2ccccn2)CC1	KDM5B inh 35µM
Cc1cccc(NC(=O)OCc2ccccc2)c1	none
CC(C)c1ccc(NC(=O)c2ccc[n+]([O-])c2)cc1	none
CC(=O)Nc1ccc(C(=O)NC2CCN(c3cc(-c4cccs4)[nH]n3)C2)cc1 (stereo not given)	KDM5B inh 18µM
Cc1nc2cc(NC(=O)C(C)Oc3ccc(Cl)cc3Cl)ccc2o1 (stereo not given)	none
CCCCCn1nc(C(=O)Nc2nc(-c3cc(OC)ccc3OC)cs2)c2ccccc2c1=O	none
CSc1ccccc1NC(=O)CN(C)C(=O)Cn1[nH]c(=O)c2ccccc2c1=O	none
O=C(CCNS(=O)(=O)c1ccc2c(c1)CCN2C(=O)C1CC1)Nc1cccc(C(F)(F)F)c1	none
COc1ccc(Oc2c(C)oc3cc(OCC(=O)N4CCCCCC4)ccc3c2=O)cc1	none
CN(C)/C=C\C(=O)C1CC1	none
CCN1CCN(c2nc3ccccc3nc2C(C#N)S(=O)(=O)c2ccc(OC)cc2)CC1 (stereo not given)	none
COc1cccc(C2=NS(=O)(=O)N(C)C(C(=O)NC3CCCC3)=C2)c1	none
CN1C[C@@H](NC(=O)c2ccc(C(C)(C)C)cc2)C[C@H]1c1nc(-c2ccc3c(c2)OCO3)no1	KDM5B inh 35µM
CCOc1cccc(CN2CCC3(Cc4ccccc4CNC3=O)C2)c1 (stereo not given)	none
O=C(CCn1nc(-c2ccccc2)c2ccccc2c1=O)NC1CCCCC1	none
COc1cc(OCc2ccccc2)ccc1CN1CC[C@@]2(O)CCNC[C@H]2C1	none
O=C(C1CCCC1)N1CCC(CCOc2ccc(F)cc2)C1 (stereo not given)	none
COc1cc(OC)c(C(=O)Nc2cc(C(C)(C)C)on2)cc1OC	none
O=C(Cc1cccc(F)c1)N1CCC(Cc2noc(C3CCOCC3)n2)C1 (stereo not given)	none
O=C(NC1CCCCCC1)c1cnn2c(C(F)(F)F)cc(-c3ccco3)nc12	none
Cc1ccc(OCC(=O)N[C@@H]2CCOC[C@H]2Oc2cccc(F)c2)cc1C	none
CCCCN(C)S(=O)(=O)c1ccc(NC(=O)Cc2nc(-c3ccccc3)oc2C)cc1	none
CCOC(=O)N1CCC(N[C@@H]2CC[C@@H]2NC(=O)c2nc(C)oc2C)CC1	none
O=C(NCC(c1cccnc1)N1CCN(Cc2ccccc2)CC1)C(=O)Nc1cccc(F)c1 (stereo not given)	none
CNC(=O)CCn1ncc2cc(OCc3ccccc3-c3ccccc3F)ccc21	none
Cc1ccc(F)cc1-c1cccc(CCOc2cnc3c(ccn3CC(=O)O)c2)c1	KDM5B inh 35.5µM
CCN(C)C(=O)C(C)N1CCc2onc(C(c3ccccc3)c3ccccc3)c2C1 (stereo not given)	none
Nc1ncc(-c2ccccc2)c(-c2ccc(OCc3ccc(F)cc3)cc2O)n1	none
CCn1cc(Cl)c(C(=O)N2CCc3c(nc4cc(-c5ccccc5)[nH]n4c3=O)C2)n1	KDM5B inh 25.1µM
Cc1ccc(NC(=O)CN(C)S(=O)(=O)c2cnc[nH]2)cc1	none
CN1CC(=O)N(C2CCNCC2)Cc2c1ncnc2N1CCCCC1	none
Cc1onc(-c2ccc(F)cc2F)c1C(=O)NCc1cccs1	none
COCCOc1ccnc(-c2noc([C@@H]3CCCN3CC(C)(C)C)n2)c1	none
CC(C)(C)c1ccc(NC(=O)O[C@@H]2CO[C@H]3[C@@H]2OC[C@@H]3Nc2nccc(-c3ccc4c(c3)OCO4)n2)cc1	KDM5B inh 28µM
O=C(Nc1ccccc1-n1cncn1)C1CCCCC1	none
CCOC(=O)C[C@@H]1C[C@@H](C(C)C)[C@H](CNC(=O)C2CC2)C=C1C	none
C=CCn1c(-n2nc(CC)cc2CC)nc2c1c(=O)[nH]c(=O)n2C	none
Cc1nn(C)c2nc(C(C)C)cc(C(=O)N3CCN(c4nccs4)CC3)c12	none
COc1ccc(C2(C(=O)N3CCN(c4ccccn4)CC3)CCOCC2)cc1	KDM5B inh 79.4µM
CCc1noc(-c2cccn3c(CNC(=O)c4ccccc4Cl)nnc23)n1	KDM5B inh 28µM
Cc1c(-c2ccc(F)cc2)[nH]c2ccc(CNC(=O)c3n[nH]c4c3CCCC4)cc12	KDM5B inh 10µM
C[S+](=O)([O-])N1CC2(Cc3ccccc31)CN(C(=O)c1ccccc1Cl)C2	none
Cc1ccc(S(=O)(=O)N2CCCC(Cn3c(C4CC4)nc4cccnc43)C2)c(C)c1 (stereo not given)	none
COc1cc(C)c(NC(=O)CC2CC3CCC2C3)cc1OC (stereo not given)	none
Cn1nc(C(=O)Nc2nc(-c3ccc[nH]3)cs2)c2ccccc2c1=O	none
O[C@@H]1C[C@@H](c2nnc3n2CCN(Cc2ccc(F)c(F)c2)C3)N(Cc2ccccc2)C1	none
CCOC(=O)c1cc(NC/C=C/c2ccccc2)ccc1N1CCOCC1	none
Cc1cnc(CCNC(=O)Nc2ccc3c(c2)OCCO3)n1C1CCC1	none
CN(C)c1ccc(C(=O)N2CCN(S(C)(=O)=O)[C@H](C(=O)N[C@H](Cc3c[nH]c4ccccc34)C(N)=O)C2)cc1	none
CC1(CCCCc2ccccc2)COc2ccc(C(=O)NCc3cnccn3)cc2N1 (stereo not given)	none

Screens deposited in PubChem BioAssay by National Center for Advancing Translational Sciences (NCATS).
